# According to PubChem BioAssay:
# How the values were obtained:
# [1] = tested on: Human papillomavirus type 1a protein E7 (residues 44-93); assay: HPV1a E7 fragment binders on microarrays, primary screen, biochemical, small-molecule microarray, residues 44-93, 635 nm fluorescence (AID 1108); settings: small-molecule microarray binding, fluorescence 635 nm; higher = more signal;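 also: E7 fragment applied at 1 µg/mL in TBST for 1 h at 4 C; score combines spot fluorescence with its signal to noise ratio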
# [2] = modulators of HCV replicon luciferase signal, primary screen, HCV replication inhibitor project, Huh7 cells, luciferase reporter (AID 1109); settings: 48 h, higher = more signal;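 also: huh7 hepatoma cells harbouring a luciferase neomycin HCV replicon reporter; luciferase luminescence as measure of HCV replicon replication; test concentration not given here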
# [3] = biological target: Left-right determination factor 2 (Homo sapiens) (UniProt O00292); assay: LEFTY2 binders on small-molecule microarrays, primary screen, biochemical, small-molecule microarray, 635 nm fluorescence scan (AID 1110); settings: LEFTY2 binding, higher = more signal
# [4] = biological target: Calmodulin-1 (Homo sapiens) (UniProt P0DP23); assay: CALM1 binders on microarrays, EGTA buffer, profiling panel, biochemical, small-molecule microarray, Cy5-labelled CALM1 (AID 1111); settings: Cy5-CALM1 binding fluorescence, higher = more signal;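 also: labelled calmodulin applied in Tris saline Tween buffer holding calcium plus EGTA and DTT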
# [5] = biological target: Calmodulin-1 (Homo sapiens) (UniProt P0DP23); assay: calcium-bound CALM1 binders on microarrays, profiling panel, artefact control for SMM control-protein annotation, biochemical, small-molecule microarray, Cy5-labelled CALM1, plus calcium (AID 1112); settings: Cy5-CALM1 binding fluorescence, higher = more signal;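 also: score merges spot fluorescence with signal to noise from triplicate slides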
# [6] = small-molecule microarray binders of probe aWnt5a, primary screen, biochemical, biotinylated probe, 635/667 nm fluorescence (AID 1113); settings: higher = more signal;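 also: score merges 667 nm fluorescence intensity with signal-to-noise per printed feature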
# [7] = small-molecule microarray binders of probe aShh, primary screen, biochemical, biotinylated probe, 635/667 nm fluorescence (AID 1114); settings: higher = more signal;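 also: probe is biotin-labelled aShh protein from a stem cell growth factor screen; measures binding of labelled protein to compounds printed on the slide; score merges feature fluorescence at 667 nm with signal-to-noise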
# [8] = small-molecule microarray binders of probe aNog, primary screen, biochemical, biotinylated probe, 635/667 nm fluorescence (AID 1115); settings: higher = more signal;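 also: probe is biotinylated aNog protein used at 0.15 µg/mL for 1 h at 4 C; z-score combines 667 nm fluorescence of each spot with its signal to noise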
# [9] = biological target: Torsin-1A-interacting protein 1 (Homo sapiens) (UniProt Q5JTV8); assay: LAP1 binders from COS7 cell lysate, primary screen, small-molecule microarray, 635/667 nm fluorescence (AID 1116); settings: COS7-hLAP1 lysate binding, 635 nm fluorescence, higher = more signal
# [10] = biological target: Alpha-bungarotoxin (Bungarus multicinctus) (UniProt P60615); assay: alpha-bungarotoxin binders on microarray, profiling panel, artefact control for SMM control protein annotation, biochemical, small-molecule microarray, Alexa647 label, 635/667 nm fluorescence (AID 1117); settings: alpha-BTX-A647 binding fluorescence, higher = more signal
# Sequence of Alpha-bungarotoxin (Bungarus multicinctus) (P60615 whole entry, looked up): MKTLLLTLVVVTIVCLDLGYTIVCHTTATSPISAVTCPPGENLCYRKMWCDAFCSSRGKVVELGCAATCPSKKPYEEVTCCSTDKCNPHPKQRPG
# Sequence of Left-right determination factor 2 (Homo sapiens) (O00292 whole entry, looked up): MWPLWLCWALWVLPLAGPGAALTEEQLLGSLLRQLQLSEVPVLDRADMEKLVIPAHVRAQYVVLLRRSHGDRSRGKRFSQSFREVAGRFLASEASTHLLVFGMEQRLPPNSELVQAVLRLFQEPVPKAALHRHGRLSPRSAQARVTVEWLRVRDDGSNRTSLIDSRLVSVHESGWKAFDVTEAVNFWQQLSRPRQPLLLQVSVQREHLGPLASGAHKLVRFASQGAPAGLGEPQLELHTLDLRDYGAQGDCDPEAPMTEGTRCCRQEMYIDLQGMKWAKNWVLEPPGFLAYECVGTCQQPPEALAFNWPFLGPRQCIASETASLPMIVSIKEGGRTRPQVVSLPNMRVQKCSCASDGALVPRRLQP
# Sequence of Torsin-1A-interacting protein 1 (Homo sapiens) (Q5JTV8 whole entry, looked up): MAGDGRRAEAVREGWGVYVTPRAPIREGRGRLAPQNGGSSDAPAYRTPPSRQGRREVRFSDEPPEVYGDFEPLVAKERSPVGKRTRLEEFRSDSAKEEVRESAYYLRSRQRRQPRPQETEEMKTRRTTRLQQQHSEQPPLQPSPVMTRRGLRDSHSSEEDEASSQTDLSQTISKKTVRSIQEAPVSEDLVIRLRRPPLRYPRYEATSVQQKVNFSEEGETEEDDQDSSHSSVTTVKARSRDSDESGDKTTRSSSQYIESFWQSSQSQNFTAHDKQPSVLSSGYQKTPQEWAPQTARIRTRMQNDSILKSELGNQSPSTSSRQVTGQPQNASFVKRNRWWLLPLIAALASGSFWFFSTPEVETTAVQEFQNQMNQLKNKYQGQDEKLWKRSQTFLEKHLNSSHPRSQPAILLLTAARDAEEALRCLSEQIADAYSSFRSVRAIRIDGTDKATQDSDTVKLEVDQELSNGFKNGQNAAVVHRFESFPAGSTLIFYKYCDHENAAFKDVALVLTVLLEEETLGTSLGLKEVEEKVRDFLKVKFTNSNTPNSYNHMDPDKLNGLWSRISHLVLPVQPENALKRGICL
structure (smiles),measurement,setting,value
O=C1C2C=CC(C(O)c3ccc(F)cc3)N(Nc3ccccc3)C2C(=O)N1c1ccccc1 (stereo not given),composite z-score,[1],1.42
same,z-score,[2],-0.379
same,composite z-score,[3],-0.238
same,composite z-score,[4],0.691
same,composite z-score,[5],0.619
same,composite z-score,[6],0.0597
same,composite z-score,[7],-0.289
same,composite z-score,[8],0.195
same,composite z-score,[9],0.691
same,composite z-score,[10],1.97
CCCC[C@H]1OB(O)C[C@H]2C1=C(C)C[C@H]1C(=O)N(Cc3ccccc3)C(=O)[C@H]12,composite z-score,[1],0.152
same,z-score,[2],0.885
same,composite z-score,[3],0.369
same,composite z-score,[4],0.229
same,composite z-score,[5],-0.326
same,composite z-score,[6],0.0017
same,composite z-score,[7],-0.0396
same,composite z-score,[8],-0.351
same,composite z-score,[9],-0.254
same,composite z-score,[10],-0.277
[N-]=[N+]=NCc1ccccc1[C@H]1OC(c2ccc(OCCCO)cc2)=N[C@@]1(CCS(=O)(=O)c1ccccc1)C(=O)N1CCOCC1,composite z-score,[1],1.44
same,z-score,[2],-1.27
same,composite z-score,[3],0.402
same,composite z-score,[4],2.58
same,composite z-score,[5],0.786
same,composite z-score,[6],0.242
same,composite z-score,[7],0.356
same,composite z-score,[8],2.25
same,composite z-score,[9],3.34
same,composite z-score,[10],2.59
COc1ccc(C#Cc2ccc3c(c2)[C@]2(C(=O)N3)[C@H](C(=O)NC[C@H](O)c3ccccc3)[C@H]3C(=O)O[C@H](c4ccccc4)[C@H](c4ccccc4)N3[C@@H]2c2ccccc2OCCO)cc1,composite z-score,[1],0.272
same,z-score,[2],-2.86
same,composite z-score,[3],0.5
same,composite z-score,[4],1.08
same,composite z-score,[5],0.243
same,composite z-score,[6],0.0229
same,composite z-score,[7],0.232
same,composite z-score,[8],0.325
same,composite z-score,[9],0.967
same,composite z-score,[10],1.22
C=CC[C@@]1(C(=O)O)N=C(c2ccc(OCCCO)cc2)O[C@@H]1c1ccccc1N=[N+]=[N-],composite z-score,[1],0.411
same,z-score,[2],1.03
same,composite z-score,[3],0.294
same,composite z-score,[4],1.39
same,composite z-score,[5],0.341
same,composite z-score,[6],-0.0236
same,composite z-score,[7],-0.181
same,composite z-score,[8],1.24
same,composite z-score,[9],1.02
same,composite z-score,[10],1.77
[N-]=[N+]=NCc1ccccc1C[C@]1(C(=O)NCCN2CCOCC2)N=C(c2ccc(OCCCO)cc2)O[C@H]1c1ccccc1N=[N+]=[N-],composite z-score,[1],0.927
same,z-score,[2],-1.76
same,composite z-score,[3],0.391
same,composite z-score,[4],1.2
same,composite z-score,[5],0.655
same,composite z-score,[6],0.0903
same,composite z-score,[7],0.21
same,composite z-score,[8],1.73
same,composite z-score,[9],1.51
same,composite z-score,[10],0.919
CC(C)NC(=O)[C@@H]1c2ccccc2C(=O)N(Cc2ccccc2Cl)[C@H]1c1ccc(CO)cc1,composite z-score,[1],1.17
same,z-score,[2],-0.657
same,composite z-score,[3],-0.998
same,composite z-score,[4],-0.0984
same,composite z-score,[5],0.29
same,composite z-score,[6],-0.13
same,composite z-score,[7],-0.0769
same,composite z-score,[8],0.139
same,composite z-score,[9],1.25
same,composite z-score,[10],-0.436
[N-]=[N+]=NCc1ccccc1C[C@@]1(C(=O)N2CCOCC2)N=C(c2ccc(OCCCO)cc2)O[C@@H]1c1ccccc1CN=[N+]=[N-],composite z-score,[1],-0.422
same,z-score,[2],-2.43
same,composite z-score,[3],-0.269
same,composite z-score,[4],2.2
same,composite z-score,[5],1.06
same,composite z-score,[6],0.324
same,composite z-score,[7],0.167
same,composite z-score,[8],-0.434
same,composite z-score,[9],1.27
same,composite z-score,[10],2.21
Cc1ccc([C@H]2[C@H](C(=O)O)[C@H](Sc3ccccc3)[C@@H](C(C)C)N2S(=O)(=O)c2ccc(C)cc2)cc1,composite z-score,[1],1.41
same,z-score,[2],-0.981
same,composite z-score,[3],0.314
same,composite z-score,[4],1.36
same,composite z-score,[5],0.904
same,composite z-score,[6],0.0718
same,composite z-score,[7],-0.0709
same,composite z-score,[8],-0.528
same,composite z-score,[9],0.759
same,composite z-score,[10],0.715
O=C1C2C=CC(C(O)c3cccs3)N(Nc3ccccc3F)C2C(=O)N1c1ccccc1 (stereo not given),composite z-score,[1],0.749
same,z-score,[2],0.124
same,composite z-score,[3],-0.0883
same,composite z-score,[4],0.0073
same,composite z-score,[5],-0.65
same,composite z-score,[6],0.0633
same,composite z-score,[7],0.0723
same,composite z-score,[8],-0.126
same,composite z-score,[9],0.543
same,composite z-score,[10],0.825
C=CCC(OC(C)=O)[C@@H]1[C@@H](N(Cc2ccc(-c3ccccc3)cc2)C(=O)Cc2ccc(OC)cc2)c2cc(OCCCO)ccc2N1C(=O)c1ccc2ccccc2n1 (stereo not given in full),composite z-score,[1],-0.844
same,z-score,[2],-0.36
same,composite z-score,[3],-0.259
same,composite z-score,[4],0.143
same,composite z-score,[5],1.01
same,composite z-score,[6],0.0259
same,composite z-score,[7],-0.0553
same,composite z-score,[8],-0.0544
same,composite z-score,[9],0.589
same,composite z-score,[10],0.819
NCCCCCCNC(=O)[C@H]1C[C@H]2C(=O)NCC(=O)N2[C@H]1c1cccc(OCCO)c1,composite z-score,[1],0.298
same,z-score,[2],-0.128
same,composite z-score,[3],0.816
same,composite z-score,[4],-0.0421
same,composite z-score,[5],-0.369
same,composite z-score,[6],-0.0643
same,composite z-score,[7],0.199
same,composite z-score,[8],0.0234
same,composite z-score,[9],0.963
same,composite z-score,[10],1.37
O=C1O[C@H](c2ccccc2)[C@H](c2ccccc2)N2[C@H]1[C@@H](C(=O)N1CCN(c3ncccn3)CC1)[C@]1(C(=O)Nc3ccccc31)[C@H]2c1ccc(OCCO)cc1,composite z-score,[1],1.42
same,z-score,[2],-1.67
same,composite z-score,[3],0.609
same,composite z-score,[4],-0.316
same,composite z-score,[5],-0.802
same,composite z-score,[6],-0.0286
same,composite z-score,[7],-0.0578
same,composite z-score,[8],-0.0464
same,composite z-score,[9],0.75
same,composite z-score,[10],0.4
